An excerpt weighted towards active compounds, which were near 3.3% of everything screened.
Arbovirus inh = arbovirus infection inhibition. arbovirus infection cell-based antiviral screen. inhibition, % at 10 µM. actives 0.37% (n = 200,000); in the data active means inhibition above about 30%
WT yeast gro inh = growth inhibition of WT yeast, mitochondrial fusion screen | actives 2.1% (n = 190,000) | mitochondrial fusion phenotypic screen, WT strain | inhibition, % at 10 µM | AID 1362; in the data active means inhibition above about 58%; tested in S. cerevisiae
PERK inh = human PERK inhibition, primary cell-based screen; AID 1416; CHO PERK-DD fusion, SEAP luminescence translation reporter; inhibition, % at 5.6 µM; Q9NZJ5; actives 0.17% (n = 220,000);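 active means inhibition above the mean inhibition of all tested compounds plus 3 SD, set separately per screening campaign, cut at about 2.9% in these data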;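 further: PERK kinase domain activated by AP20187 dimerizer at 100 nM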
ROMK mod = human ROMK K+ channel modulation, primary screen | P48048 | Tet-inducible ROMK, thallium flux fluorescence; actives lie on both sides | B-score at 10 µM | actives 2% (n = 130,000);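 active means signal ratio slope over the read window, or its plate-corrected B-score, at least 3 SD from the plate mean, either direction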;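 further: B-score of the F/F0 ratio slope over 7 to 12 s after thallium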
A number is an active result; 0 = inactive; - = no result shown.

SMILES | Arbovirus inh | WT yeast gro inh | PERK inh | ROMK mod
CC(=O)Oc1ccc(/C=C2/CCc3ccccc3C2=O)cc1 | - | - | 0 | -
OC(COc1ccc2ccccc2c1Br)Cn1cnc(-c2ccccc2)c1 (centres undefined) | 0 | 88 | 0 | 0
COC1=C/C(=C/c2c(N)n3cc(C)sc3nc2=O)C=CC1=O | 0 | 0 | 0 | 0
Cn1nc(C(F)(F)F)c2cc(C(=O)Nc3ccc(Cl)cc3)sc21 | 0 | 74 | 0 | -
O=C(Cn1c(/C=C/c2ccccc2)nc2ccccc21)Nc1ccc(F)cc1 | 0 | 68 | 0 | -
COc1ccccc1NC(=O)CCC(=O)OCc1ccc(Cl)cc1 | 0 | 0 | 0 | 0
Cc1nn(CC(=O)Nc2sc3c(c2C#N)CCC(C(C)(C)C)C3)c(C)c1[N+](=O)[O-] (centres undefined) | 0 | 0 | 3.0 | 0
Cc1ccc(-c2nc(CN(Cc3cnn(C)c3)C(C)C)c(C)o2)o1 | 0 | 0 | 0 | 0
COc1cc(/C=C2\SC(=O)N(c3cccc(Cl)c3)C2=O)cc([N+](=O)[O-])c1O | 0 | 0 | 0 | 0
Cc1cc(Br)c(OCc2ccc(C(=O)N/N=C3\CC4CC=CC34)cc2)c(Br)c1 (centres undefined) | 0 | 76 | 0 | 0
CCn1c(NC(=O)c2ccc(C)cc2)c2ccccc2nc1=O | 0 | 0 | 0 | -
OCCN(CCO)CC(O)COc1ccc(C23CC4CC(CC(C4)C2)C3)cc1 (centres undefined) | 0 | 95 | 0 | 0
Brc1ccc(Cn2c(-c3cncs3)nc3ccccc32)cc1 | 0 | 0 | 0 | -
S=c1[nH]nc(-c2ccco2)n1/N=C/c1ccc(Cl)c(Cl)c1 | 0 | 76 | 0 | -
O=S(=O)(NCCSCc1ccc(Cl)cc1Cl)c1ccc2c(c1)OCCO2 | 0 | 73 | 0 | 0
CC12CN(C(=O)c3ccccc3Br)CC(C)(CN(C(=O)c3ccccc3Br)C1)C2=O | - | - | 0 | -
Cc1nc(-c2ccc3c(c2)OCO3)cs1 | 0 | 0 | 0 | 0
O=C(Oc1ccc(-c2nnco2)cc1)N(c1ccccc1)c1ccccc1 | 0 | 58 | 0 | -
CCOc1ccc(C2=Nc3ccc(Br)cc3C(c3ccc(N4CCOCC4)cc3)=NN2)cc1 | 0 | 0 | 0 | -
CCC(Sc1nnnn1-c1ccccc1)C(=O)Nc1nc2ccccc2s1 (centres undefined) | 0 | 58 | 0 | -
COc1ccc(/C=C/c2nc3cc(-c4ccccc4)ccc3o2)cc1O | 0 | 67 | 0 | -
CC(=O)c1sc(-c2ccccc2)cc1NS(=O)(=O)c1ccc(C)cc1 | - | - | 0 | 2.68
S=C(NCc1ccc2[nH]c3c(c2c1)CCCC3)Nc1ccccc1 | 0 | 76 | 0 | 0
O=C(Nc1ccc(N2CCOCC2)cc1)C1CC(O)CN1S(=O)(=O)c1ccc(Cl)cc1 (centres undefined) | 0 | 0 | 0 | 0
FC(F)(F)c1cc(-c2ccccc2)nc(NCc2cccs2)n1 | 0 | 70 | 0 | 0
SMILES | Arbovirus inh | WT yeast gro inh | PERK inh | ROMK mod
O=C(CCS(=O)(=O)Cc1ccc(Cl)cc1)NCCc1ccccc1 | 0 | 0 | 0 | 0
CCOC(=O)c1c(-c2ccc(C)o2)csc1NC(=S)NC(=O)c1cccs1 | 0 | 0 | 0 | 0
CC(C)C(=O)NCCc1nc2ccccc2n1CCCOc1ccc(Cl)cc1 | 0 | 70 | 0 | -
CC(C)n1c(NCCc2ccccc2)nc2c1c(=O)n(C)c(=O)n2C | 30 | 0 | 0 | -
Cc1oc(C(C)(C)C)cc1C(N)=O | - | - | 3.0 | -
Cc1ccc(OCCCC(=O)NCc2ccco2)cc1 | 0 | 0 | 0 | -
Cc1ccc(F)cc1NC(=O)C1CC(=O)N(CCc2ccccc2)C1 (centres undefined) | 0 | 0 | 0 | 0
Cc1ccc(-n2c(C3CC3c3ccc(Cl)cc3)n[nH]c2=S)cc1 (centres undefined) | 0 | 0 | 0 | 0
C/C=C(/C(=C/C)c1ccc(O)cc1)c1ccc(O)cc1 | 0 | 63.0 | 0 | -
CCCCCCc1cc2cc(S(=O)(=O)c3ccc(C)cc3)c(=O)oc2cc1O | 0 | 0 | 0 | 0
CCOC(=O)C1(CCCc2ccccc2)CCN(C2CCSCC2)CC1 | 30 | 0 | 0 | 0
O=C1CSC(c2ccc(Cl)cc2Cl)N1c1ccccn1 (centres undefined) | 0 | 0 | 0 | 0
Cc1cc(C)cc(NC(=S)NCc2ccc3[nH]c4c(c3c2)CCCC4)c1 | 0 | 72 | 0 | 0
CCCc1cc(-c2nc(-c3ccc(Cl)cc3)cs2)ccn1 | 0 | 78 | 0 | 0
CC1=C(C(=O)N2CCCCC2)C(c2cccs2)NC(=O)N1 (centres undefined) | 0 | 0 | 0 | 0
Cc1ccc(NNC(=O)C(=O)N2CCCCC2)cc1 | 0 | 64 | 0 | -
CC(=O)N(Cc1ccc(F)cc1)C1=C(NCCc2ccccc2)C(=O)c2ccccc2C1=O | 0 | 83 | 0 | 0
C=CCn1c(=O)[nH]c2cc(C(=O)N3CC=C(c4ccccc4)CC3)ccc2c1=O | 0 | 0 | 0 | 0
COc1ccc2cc(-c3[nH]ncc3CN3CCCC3c3nonc3C)ccc2c1 (centres undefined) | 0 | 0 | 0 | 0
C=CCNC(=S)Nc1sc2c(c1C(=O)OCC)CC(C)(CC)OC2 (centres undefined) | 0 | 0 | 0 | -

Assay outcomes deposited in PubChem by several laboratories.
